This is an account of results in PubChem BioAssay (NCATS).

Results filed as inconclusive are left out. Where a call stands in place of a potency, no number is given. Active and inactive are the calls of the source. Calls come from the whole dose curve; as a rule, active = well fitted cell-killing curve with a large enough effect; inconclusive = small, poorly fitted or top-dose-only effect; inactive = flat fitted curve, though single readings scatter.
Potency is the fitted concentration of half-maximal effect.

The experiment can be described thus: J3T Cancer Cell Toxicity qHTS against the NCATS CANVASS Library (AID 1347371). Particulars: J3T dog glioma viability, ATP luminescence, 72 h; series mostly up to 46.1 µM. Summed up: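 Viability of the J3T glioma line from dog is scored by ATP luminescence after a 72 hr incubation with natural products.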
With `CC[C@@H](c1cc(OC)c(OC)cc1OC)[C@H](C)[C@@H](/C(C)=C/c1cc(OC)c(OC)cc1OC)c1cc(OC)c(OC)cc1OC`, the Potency result is “inactive”.
As to `C/C=C/c1cc2c(c(=O)o1)C(=O)[C@@H](O)[C@H](C)O2`, the Potency was 26.4 µM (active).
The entry for `CN1CCc2cc3c(c4c2C1(C)C(=O)c1cc(O)ccc1-4)OCO3` (stereo not given) is “inactive”.
Take `COc1cc2c(cc1OC)[C@@H](c1ccc3c(c1)OCO3)C(C)[C@@H](C)C2=O` (stereo not given in full): the Potency entry was “inactive”.
Then `CC(C)[C@@H]1CC(=O)c2coc3c2[C@H]1C[C@@H](C)C3=O`, with “inactive”; and `COc1cc2oc3ccccc3c(=O)c2cc1OC`, with “inactive”; and `COC(=O)[C@@]1(C)CCC[C@]2(C)c3cc(OC)ccc3CC[C@@H]12`, with “inactive”.
Then `COc1cc2ccc(=O)oc2c(O)c1O[C@@H]1O[C@H](CO)[C@@H](O)[C@H](O)[C@H]1O`, with “inactive”.
Then `CC[C@H]1[C@@H](C)[C@@H](c2cc(OC)c(OC)cc2OC)[C@H](C)[C@@H](c2cc(OC)c(OC)cc2OC)[C@@]12C=C(OC)C(=O)C=C2OC`, with “inactive”.
Consider `O=C1CCC(=O)N(O)CCCCCNC(=O)CCC(=O)N(O)CCCCCNC(=O)CCC(=O)N(O)CCCCCN1`, for which the Potency entry was “inactive”.
The entry for `C=C1C[C@H]2O[C@@H]3[C@@H]4[C@H](CC[C@@](C)(O)[C@@H]42)[C@H](C)COC3(C)[C@@H](OC(=O)CCCCCCC)C[C@H]1O` (stereo not given in full) is “inactive”; for `CC1=C(C)C(=O)OC(C(C)C2(O)CCC3C4C5OC5C5(O)CC=CC(=O)C5(C)C4CCC32C)C1` (stereo not given) it is “inactive”; for `C[C@H](CCC(O)C(C)(O)CO)[C@@]1(O)CC[C@@]2(C)C3=C(CC[C@@]21C)[C@@]1(C)CCC(OC(=O)CCC(=O)O)C(C)(C)[C@@H]1CC3` (stereo not given in full) it is “inactive”.
The figure for `CO[C@@H]1[C@H](O)[C@@H](C)O[C@@H](OC[C@@H]2C(C)OC(=O)/C=C/[C@H](C)C(O[C@@H]3O[C@H](C)CC4(OC(=O)O[C@@H]4C)C3O)[C@@H](C)CC(C)C(=O)/C=C/[C@H]3OC23)[C@@H]1OC` (stereo not given in full) is 13.2 µM (active); for `C=C[C@@](C)(O)CC[C@@H]1[C@@]2(C)CCCC(C)(C)[C@@H]2CC[C@@]1(C)O` it is “inactive”.
Then `COc1ccc([C@@H]2c3cc4c(cc3C(=O)[C@H](C)C2C)OCO4)cc1OC` (stereo not given in full), with “inactive”; and `C[C@H](c1cnc(N)[nH]1)c1ccc(O)c2[nH]cc(-c3cnc(-c4c[nH]c5ccccc45)c(=O)[nH]3)c12`, with “inactive”; and `COc1ccc([C@@H]2c3cc4c(cc3C[C@H](C)C2C)OCO4)cc1OC` (stereo not given in full), with “inactive”.
As to `CC[C@@H]1[C@H](C)[C@H](c2cc(OC)c(OC)cc2OC)[C@@H](C)[C@H](c2cc(OC)c(OC)cc2OC)[C@]12C=C(OC)C(=O)C=C2OC`, the Potency entry was “inactive”.
Then `C[C@H]1CCC2(OC1)O[C@H]1C[C@H]3[C@@H]4CC(=O)[C@]5(O)C[C@H](O)CC[C@@]5(C)[C@H]4CC[C@@]3(C)[C@H]1[C@H]2C` (stereo not given in full), with “inactive”.
